In the library only some 9.2% were active in any assay of this set; here they are far more common.
ELG1 genotox: qHTS screen for small molecules that induce genotoxicity in human embryonic kidney (HEK293T) cells expressing luciferase-tagged ELG1. HEK293T ELG1-luciferase reporter, luminescence, 16 h. Potency, µM (doses to about 46 µM), most hits filed as activators. hit rate 1.3% among 330,000; further: nearly all actives have a fitted effect of over 60% in size
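After overnight (16 hr) compound treatment at 37 °C, ELG1-luciferase HEK293T cells were lysed with ONE-Glo; luminescence quantified 30 min later at room temperature.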
ELG1 DNA repair: qHTS screen for small molecules that inhibit ELG1-dependent DNA repair in human embryonic kidney (HEK293T) cells expressing luciferase-tagged ELG1 | HEK293T ELG1-luciferase reporter, luminescence, 16 h; DNA damage induced by 5-fluorouridine | Potency, µM (doses to about 46.1 µM), hits mostly inhibitors | hit rate 2.3% among 330,000; further: nearly all actives have a fitted effect of over 55% in size
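Quantitative HTS, concentration-response format. 2,000 cells/well co-treated with 5-fluorouridine and compound, 16 hr in 5% CO2 at 37 °C; ONE-Glo luminescence read after 30 min.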
SMN2 splice enh: qHTS Assay for Enhancers of SMN2 Splice Variant Expression | HEK293 SMN2-luciferase splicing reporter, luminescence, 30-36 h | Potency, µM (highest dose often 46.1 µM), actives largely listed as activators | hit rate 2.8% among 210,000 | AID 1458, 2008; further: nearly all actives have a fitted effect of over 55% in size
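qHTS luciferase splicing reporter: luminescence rises when SMN2 exon 7 is included in transfected HEK293 cells. Compound exposure lasted 30-36 h at 37C, with 4.5 mM final sodium butyrate as control, followed by a ONE-Glo read.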
NPC1 prom act: qHTS Assay for NPC1 Promoter Activators; Huh7 NPC1 promoter luciferase reporter, 24 h; Potency, µM (top dose mostly 9.22 µM), usual class: activators; hit rate 2.4% among 320,000; AID 485313, 2010; further: nearly all actives have a fitted effect of over 60% in size
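Huh7 cells stably carrying NPC1 promoter–luciferase, plated in Opti-MEM with 10% FBS for 2 h, were exposed to compound in DMSO for 24 h at 37 °C; luciferase reagent was added for 10 min and luminescence read.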
Rab9 prom act: qHTS Assay for Rab9 Promoter Activators | hit rate 2.8% among 320,000 | Huh7 Rab9 promoter-luciferase reporter, luminescence, 24 h | Potency, µM (doses to about 9.22 µM), hits mostly activators; further: nearly all actives have a fitted effect of over 60% in size
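Huh7 cells stably carrying a Rab9 promoter-luciferase reporter, 1500 cells per well in OP-MEM I with 10% FBS, treated with compound 24 hours at 37C. Luciferase activity read by luminescence after 10 minutes with Amplite reagent.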
FLuc counter: qHTS profiling assay for firefly luciferase inhibitor/activator using purifed enzyme and Km concentrations of substrates (counterscreen for miR-21 project) | AID 588342, 2011 | Luciferin 4-monooxygenase (Photinus pyralis), P08659 | hit rate 6.9% among 360,000 | Potency, µM (series often up to 57.5 µM), hits mostly inhibitors | purified FLuc, Km substrates, luminescence inhibition; further: nearly all actives have a fitted effect of over 55% in size
Target sequence (P08659 whole entry, looked up): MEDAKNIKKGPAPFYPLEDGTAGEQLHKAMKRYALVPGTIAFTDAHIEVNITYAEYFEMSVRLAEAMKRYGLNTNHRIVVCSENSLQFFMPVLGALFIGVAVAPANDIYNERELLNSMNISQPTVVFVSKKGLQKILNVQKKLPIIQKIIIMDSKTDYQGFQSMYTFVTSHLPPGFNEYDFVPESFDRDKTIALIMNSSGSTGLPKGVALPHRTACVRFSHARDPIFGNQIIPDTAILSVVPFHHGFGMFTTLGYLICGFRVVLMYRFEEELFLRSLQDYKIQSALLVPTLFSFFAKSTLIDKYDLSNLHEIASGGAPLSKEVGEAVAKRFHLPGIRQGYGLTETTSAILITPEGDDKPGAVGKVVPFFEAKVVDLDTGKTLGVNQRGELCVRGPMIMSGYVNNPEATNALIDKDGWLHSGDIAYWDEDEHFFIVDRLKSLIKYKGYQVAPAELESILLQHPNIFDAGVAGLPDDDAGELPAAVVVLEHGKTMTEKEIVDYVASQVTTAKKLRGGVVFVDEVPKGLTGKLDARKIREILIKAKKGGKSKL
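Purified P. pyralis luciferase (10nM final) with 10uM D-luciferin and 10uM ATP (Km levels) in 50mM Tris acetate pH 7.5, 10mM Mg acetate, 0.01% Tween-20, 0.05% BSA; qHTS 6-point titration, ~60 µM downward; luminescence read.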
A number is an active result; . = inactive; ? = inconclusive; / = not tested or not shown; [ ] = dose if it differs, or a comment. The call rests on the fitted dose curve; in most records, active means well fitted curve in the direction sought with a large enough effect; inconclusive means small, poorly fitted or top-dose-only effect, or another doubt; inactive means no such curve, though single readings can be large; an effect the other way counts as inactive or inconclusive.

SMILES	ELG1 genotox	ELG1 DNA repair	SMN2 splice enh	NPC1 prom act	Rab9 prom act	FLuc counter
Cc1cccc(C(=O)NCC(=O)N2CCN(c3ccccn3)CC2)c1	.	.	/	/	/	/
Cc1cccc(NC(=O)C(=O)NCC(c2cccnc2)N2CCc3ccccc3C2)c1C (stereo not given)	/	/	/	/	/	.
O=c1c2sc(-c3ccccc3)cc2nc2n1CCCCC2	?	?	/	1.4µM	0.56µM	2.1µM
BrC(=C\c1ccccc1)/C=N/Nc1nc2ccccc2[nH]1	.	?	.	.	.	2.7µM
COc1cccc(/C=N/NC(=O)C[n+]2ccccc2)c1O	.	?	.	.	.	?
COc1cccc2[nH]c(=O)c(-c3ccccc3)cc12	?	?	/	3.5µM	2.8µM	12µM
CCOC(=O)c1c(C)oc2nc(C)nc(NCC3CCN(Cc4cccc(Cl)c4)CC3)c12	/	/	/	/	/	.
Cc1cc(NC(=O)CCC(=O)NNC(=O)c2ccc(C(C)(C)C)cc2)no1	.	?	.	.	.	2.39µM
Cc1ccc(-c2csc(Cc3nc(-c4cc5ccccc5oc4=O)cs3)n2)cc1	.	.	.	.	.	.
CCOc1ccc(NC(=O)c2ccc(-c3ccccc3)s2)cc1	/	/	.	/	/	.
Cc1ccc(NC(=O)c2cc(N(C)C)ccc2[P+](=O)O)cc1	?	?	.	.	.	19µM
CCc1c(C)sc(NC(=O)c2ccoc2C)c1C(N)=O	.	.	/	.	.	11µM
COc1ccc(/C=N/NC(=O)c2cc(-c3ccccc3)nc3ccccc23)cc1O	.	.	/	.	.	5.4µM
COc1cccc(C2=NN(C(=O)c3ccco3)C(c3ccco3)C2)c1 (stereo not given)	.	.	/	.	.	11µM
CCCC(=O)C1=C(O)C(c2cccc(Oc3ccccc3)c2)CCC1=O (stereo not given)	.	18µM	.	.	.	?
COc1cccc(Nc2ccc(N3CCCCC3)cc2)c1OC	?	?	/	3.5µM	2.8µM	?
COCC1CCN(C(=O)c2cc(COc3ccc4ncccc4c3)on2)CC1	.	?	/	.	.	.
CCOc1ccc(CNC(=O)C2CCCN(c3nc4c(C)cc(C)cc4s3)C2)cc1 (stereo not given)	/	/	.	/	/	.
Fc1ccc(-c2nc(Nc3cccc(C(F)(F)F)c3)nc3c2COc2ccccc2-3)cc1	/	/	/	/	/	.
Cc1nnc(N/N=C/c2cccc(OCc3ccc(Cl)c(Cl)c3)c2)n1N	.	?	.[1.84 µM]	.	?	17µM
CCOc1ccc(NC(=O)C(C)n2c(=O)cc(-c3ccccc3)c3c(C)nn(C)c32)cc1 (stereo not given)	/	/	/	/	/	.
CC(C)(C)NC(=O)COC(=O)c1c2c(nc3ccccc13)CCC2	.	?	/	.	.	.
Clc1ccc(/C=C/c2ncc3ccccn23)cc1	?	?	/	1.6µM	1µM	6.7µM
CN(C(=O)COc1ccccc1C(=O)NCCOc1ccccc1)c1ccccc1	.	10.3µM	.	.	.	?
O=C(O)c1ccccc1C(=O)c1ccc(N2CCCC2)c([N+](=O)[O-])c1	.	?	.	.	.	23.9µM
SMILES	ELG1 genotox	ELG1 DNA repair	SMN2 splice enh	NPC1 prom act	Rab9 prom act	FLuc counter
O=c1[nH]c(=O)c2nc(-c3ccc(Cl)cc3)cnc2[nH]1	.	?	.	.	.	17µM
O=C(Nc1nc(-c2cccs2)cs1)c1ccc(Cl)s1	?	?	.	.	.	13.5µM
O=C(Nc1nc2ccccc2[nH]1)c1cccc(Br)c1	2.1µM	?	/	?	3.5µM	2.4µM
COc1ccc(/C=N/NC(=O)c2cccc(Br)c2)cc1CN1CCOCC1	.	.	/	.	.	.
CCN(CC)CCCNC(=O)c1cc(-c2ccc(Cl)cc2)on1	.	.	.	.	.	.
CC1CC(C)CN(CC(=O)Nc2ccc3c(c2)OCCO3)C1 (stereo not given)	?	?	.	?	?	15.1µM
